The supplement of paper PMC11732987, “Enantioselective OTUD7B fragment discovery through chemoproteomics screening and high-throughput optimisation” (Communications Chemistry, 2025)
Unmarked numbers belong to inactive results.

How the values were obtained:
Assay in all cases: log2 ratio of Biotin-Ahx-Ub-VS probe labelling (fragment/DMSO); higher = less target engagement (more negative = stronger competition), active = hit call of the paper (q ≤ 0.05, log2 ratio ≤ -1)
Conditions in all cases: compound concentration: 200 uM; treatment time: 3 h
USP16 = USP16 (UniProt Q9Y5T5)
Sequence of USP16 (Q9Y5T5 whole entry, looked up, the tested form may be a part): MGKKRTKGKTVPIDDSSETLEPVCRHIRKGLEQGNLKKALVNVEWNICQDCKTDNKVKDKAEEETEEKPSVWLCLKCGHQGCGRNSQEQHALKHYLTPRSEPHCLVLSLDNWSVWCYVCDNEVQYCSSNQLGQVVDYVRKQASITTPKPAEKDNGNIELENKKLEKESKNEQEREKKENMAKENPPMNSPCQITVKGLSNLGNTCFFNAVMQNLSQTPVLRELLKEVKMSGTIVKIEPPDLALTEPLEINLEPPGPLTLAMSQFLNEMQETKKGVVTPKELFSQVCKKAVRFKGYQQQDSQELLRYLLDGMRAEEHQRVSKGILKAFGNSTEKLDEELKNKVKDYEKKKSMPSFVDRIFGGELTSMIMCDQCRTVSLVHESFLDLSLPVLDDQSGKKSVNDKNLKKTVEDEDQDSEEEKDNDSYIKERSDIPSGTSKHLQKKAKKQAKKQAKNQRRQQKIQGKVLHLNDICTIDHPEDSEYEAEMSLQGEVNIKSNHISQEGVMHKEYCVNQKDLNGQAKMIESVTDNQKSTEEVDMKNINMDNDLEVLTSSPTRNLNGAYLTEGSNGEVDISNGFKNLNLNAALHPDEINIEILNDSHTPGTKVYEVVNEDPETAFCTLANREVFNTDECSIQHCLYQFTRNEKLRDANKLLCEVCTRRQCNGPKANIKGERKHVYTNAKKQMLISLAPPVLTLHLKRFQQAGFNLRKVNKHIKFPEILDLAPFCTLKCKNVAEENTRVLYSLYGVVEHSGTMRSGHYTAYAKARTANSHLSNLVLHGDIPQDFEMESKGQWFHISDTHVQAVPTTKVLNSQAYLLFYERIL
Summary of the method: (§1)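 Using Biotin-Ahx-Ub-VS at 0.5 µM final for 1 h, DUBs were labelled in HEK293T lysate (495 µg per sample) that had first been treated in triplicate with fragment at 200 µM or vehicle for 3 h. NeutrAvidin enrichment, LysC and trypsin digestion and diaPASEF LC-MS/MS followed. Spectronaut label-free quantities were global-median-normalised. Values are average log2 fragment/vehicle ratios by unpaired t-test, using proteins with ≥2 unique peptides.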

USP19 = biological target: T1, USP19 (UniProt O94966)
T1 sequence (whole entry): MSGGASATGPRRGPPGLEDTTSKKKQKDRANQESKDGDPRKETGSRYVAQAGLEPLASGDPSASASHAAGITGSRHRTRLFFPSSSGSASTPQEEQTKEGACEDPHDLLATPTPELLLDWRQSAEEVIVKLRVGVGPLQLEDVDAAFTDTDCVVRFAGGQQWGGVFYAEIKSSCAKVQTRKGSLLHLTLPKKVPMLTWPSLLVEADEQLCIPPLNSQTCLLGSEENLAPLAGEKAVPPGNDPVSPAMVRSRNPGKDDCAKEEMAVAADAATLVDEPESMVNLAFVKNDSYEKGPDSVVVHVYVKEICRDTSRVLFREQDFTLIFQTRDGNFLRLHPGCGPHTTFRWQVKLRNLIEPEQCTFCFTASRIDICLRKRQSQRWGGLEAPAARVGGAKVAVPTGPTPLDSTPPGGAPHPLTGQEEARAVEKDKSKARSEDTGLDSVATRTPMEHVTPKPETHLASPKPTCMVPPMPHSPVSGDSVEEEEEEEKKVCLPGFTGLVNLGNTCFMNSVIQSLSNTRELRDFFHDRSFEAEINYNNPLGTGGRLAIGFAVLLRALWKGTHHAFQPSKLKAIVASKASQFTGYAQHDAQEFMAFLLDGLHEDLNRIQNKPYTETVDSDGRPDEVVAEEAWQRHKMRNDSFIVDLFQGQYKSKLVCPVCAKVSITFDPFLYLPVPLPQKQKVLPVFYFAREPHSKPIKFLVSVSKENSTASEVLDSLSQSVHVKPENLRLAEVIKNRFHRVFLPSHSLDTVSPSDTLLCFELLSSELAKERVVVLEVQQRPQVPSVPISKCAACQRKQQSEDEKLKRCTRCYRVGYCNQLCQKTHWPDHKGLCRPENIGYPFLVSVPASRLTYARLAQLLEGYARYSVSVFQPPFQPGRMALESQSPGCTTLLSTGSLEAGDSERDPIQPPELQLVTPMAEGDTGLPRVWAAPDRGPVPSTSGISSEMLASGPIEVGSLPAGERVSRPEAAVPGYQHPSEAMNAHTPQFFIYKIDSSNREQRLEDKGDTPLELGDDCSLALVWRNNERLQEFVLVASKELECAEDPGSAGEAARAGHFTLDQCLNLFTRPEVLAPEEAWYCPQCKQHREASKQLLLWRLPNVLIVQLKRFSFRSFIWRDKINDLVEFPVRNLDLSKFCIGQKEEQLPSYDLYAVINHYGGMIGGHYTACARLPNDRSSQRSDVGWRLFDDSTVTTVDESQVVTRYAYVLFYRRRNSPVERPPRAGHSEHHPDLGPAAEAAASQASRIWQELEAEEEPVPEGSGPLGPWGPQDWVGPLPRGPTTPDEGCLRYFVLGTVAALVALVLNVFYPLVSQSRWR
Summary of the method: as §1

USP24 = USP24 (UniProt Q9UPU5)
Sequence of USP24 (Q9UPU5 whole entry): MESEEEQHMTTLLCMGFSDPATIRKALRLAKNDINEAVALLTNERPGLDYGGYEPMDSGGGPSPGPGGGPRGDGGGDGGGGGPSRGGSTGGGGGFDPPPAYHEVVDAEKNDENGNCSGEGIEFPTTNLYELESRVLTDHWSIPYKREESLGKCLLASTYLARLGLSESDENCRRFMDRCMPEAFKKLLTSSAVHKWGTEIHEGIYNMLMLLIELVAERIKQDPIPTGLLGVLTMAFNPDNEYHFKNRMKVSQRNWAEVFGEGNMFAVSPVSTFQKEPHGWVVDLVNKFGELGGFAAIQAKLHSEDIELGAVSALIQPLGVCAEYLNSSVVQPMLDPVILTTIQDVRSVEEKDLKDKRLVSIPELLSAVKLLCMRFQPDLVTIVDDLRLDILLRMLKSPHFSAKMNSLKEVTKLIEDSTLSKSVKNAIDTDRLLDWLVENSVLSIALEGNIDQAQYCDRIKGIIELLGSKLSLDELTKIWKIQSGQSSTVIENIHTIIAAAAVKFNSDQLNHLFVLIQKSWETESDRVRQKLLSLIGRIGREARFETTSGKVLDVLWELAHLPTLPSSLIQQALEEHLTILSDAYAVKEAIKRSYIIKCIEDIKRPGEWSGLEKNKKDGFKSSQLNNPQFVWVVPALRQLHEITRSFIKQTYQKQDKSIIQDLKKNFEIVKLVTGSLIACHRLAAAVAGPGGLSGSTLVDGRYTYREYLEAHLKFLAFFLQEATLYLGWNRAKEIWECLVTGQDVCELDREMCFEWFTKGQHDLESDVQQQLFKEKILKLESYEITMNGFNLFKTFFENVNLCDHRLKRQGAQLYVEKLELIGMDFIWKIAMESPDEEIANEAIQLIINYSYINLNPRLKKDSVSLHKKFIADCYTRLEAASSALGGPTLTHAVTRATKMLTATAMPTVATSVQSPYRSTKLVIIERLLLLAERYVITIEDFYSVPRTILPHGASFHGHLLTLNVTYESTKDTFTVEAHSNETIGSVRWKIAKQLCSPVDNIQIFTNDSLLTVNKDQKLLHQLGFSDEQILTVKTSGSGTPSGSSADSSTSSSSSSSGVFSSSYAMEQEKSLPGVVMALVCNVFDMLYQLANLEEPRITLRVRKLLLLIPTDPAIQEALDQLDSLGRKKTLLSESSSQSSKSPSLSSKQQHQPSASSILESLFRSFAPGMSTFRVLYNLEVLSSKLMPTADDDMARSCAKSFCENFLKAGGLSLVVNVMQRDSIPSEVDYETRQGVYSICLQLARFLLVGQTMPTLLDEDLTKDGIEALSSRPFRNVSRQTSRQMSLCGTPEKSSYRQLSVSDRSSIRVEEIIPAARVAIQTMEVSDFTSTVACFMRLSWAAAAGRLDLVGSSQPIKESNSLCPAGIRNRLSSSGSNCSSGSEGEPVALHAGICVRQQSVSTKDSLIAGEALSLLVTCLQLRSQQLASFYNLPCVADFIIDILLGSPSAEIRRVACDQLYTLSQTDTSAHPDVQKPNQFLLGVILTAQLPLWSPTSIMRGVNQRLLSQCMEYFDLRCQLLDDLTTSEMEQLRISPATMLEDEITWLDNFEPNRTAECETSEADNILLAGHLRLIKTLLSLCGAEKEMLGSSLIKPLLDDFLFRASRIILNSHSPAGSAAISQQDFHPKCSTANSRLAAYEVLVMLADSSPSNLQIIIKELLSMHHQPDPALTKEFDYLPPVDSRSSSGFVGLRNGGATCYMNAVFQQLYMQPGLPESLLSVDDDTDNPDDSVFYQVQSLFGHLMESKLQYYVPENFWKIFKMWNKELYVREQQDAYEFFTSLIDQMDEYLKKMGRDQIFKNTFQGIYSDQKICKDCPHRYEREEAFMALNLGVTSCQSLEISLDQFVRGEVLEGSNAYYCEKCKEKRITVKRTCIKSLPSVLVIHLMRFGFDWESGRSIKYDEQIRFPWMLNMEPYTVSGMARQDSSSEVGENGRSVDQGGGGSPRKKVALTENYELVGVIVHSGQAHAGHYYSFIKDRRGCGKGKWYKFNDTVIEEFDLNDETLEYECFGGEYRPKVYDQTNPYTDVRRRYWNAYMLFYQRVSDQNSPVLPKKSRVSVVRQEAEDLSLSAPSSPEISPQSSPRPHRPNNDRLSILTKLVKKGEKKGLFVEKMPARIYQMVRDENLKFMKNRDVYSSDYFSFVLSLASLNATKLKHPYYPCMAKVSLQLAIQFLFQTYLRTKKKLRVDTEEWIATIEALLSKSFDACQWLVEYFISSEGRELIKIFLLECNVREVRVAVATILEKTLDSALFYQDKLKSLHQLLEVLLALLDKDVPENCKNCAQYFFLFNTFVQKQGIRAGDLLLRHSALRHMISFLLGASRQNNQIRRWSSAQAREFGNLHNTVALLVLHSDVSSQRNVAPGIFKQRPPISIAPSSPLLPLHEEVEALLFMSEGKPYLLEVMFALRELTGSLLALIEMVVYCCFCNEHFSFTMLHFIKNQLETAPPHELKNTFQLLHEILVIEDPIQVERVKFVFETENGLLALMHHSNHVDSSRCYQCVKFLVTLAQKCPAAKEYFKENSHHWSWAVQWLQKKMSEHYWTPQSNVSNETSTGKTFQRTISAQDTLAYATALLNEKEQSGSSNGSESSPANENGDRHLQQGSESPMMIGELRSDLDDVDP
Summary of the method: as §1

USP25 = biological target: T2, USP25 (UniProt Q9UHP3)
T2 sequence (whole entry): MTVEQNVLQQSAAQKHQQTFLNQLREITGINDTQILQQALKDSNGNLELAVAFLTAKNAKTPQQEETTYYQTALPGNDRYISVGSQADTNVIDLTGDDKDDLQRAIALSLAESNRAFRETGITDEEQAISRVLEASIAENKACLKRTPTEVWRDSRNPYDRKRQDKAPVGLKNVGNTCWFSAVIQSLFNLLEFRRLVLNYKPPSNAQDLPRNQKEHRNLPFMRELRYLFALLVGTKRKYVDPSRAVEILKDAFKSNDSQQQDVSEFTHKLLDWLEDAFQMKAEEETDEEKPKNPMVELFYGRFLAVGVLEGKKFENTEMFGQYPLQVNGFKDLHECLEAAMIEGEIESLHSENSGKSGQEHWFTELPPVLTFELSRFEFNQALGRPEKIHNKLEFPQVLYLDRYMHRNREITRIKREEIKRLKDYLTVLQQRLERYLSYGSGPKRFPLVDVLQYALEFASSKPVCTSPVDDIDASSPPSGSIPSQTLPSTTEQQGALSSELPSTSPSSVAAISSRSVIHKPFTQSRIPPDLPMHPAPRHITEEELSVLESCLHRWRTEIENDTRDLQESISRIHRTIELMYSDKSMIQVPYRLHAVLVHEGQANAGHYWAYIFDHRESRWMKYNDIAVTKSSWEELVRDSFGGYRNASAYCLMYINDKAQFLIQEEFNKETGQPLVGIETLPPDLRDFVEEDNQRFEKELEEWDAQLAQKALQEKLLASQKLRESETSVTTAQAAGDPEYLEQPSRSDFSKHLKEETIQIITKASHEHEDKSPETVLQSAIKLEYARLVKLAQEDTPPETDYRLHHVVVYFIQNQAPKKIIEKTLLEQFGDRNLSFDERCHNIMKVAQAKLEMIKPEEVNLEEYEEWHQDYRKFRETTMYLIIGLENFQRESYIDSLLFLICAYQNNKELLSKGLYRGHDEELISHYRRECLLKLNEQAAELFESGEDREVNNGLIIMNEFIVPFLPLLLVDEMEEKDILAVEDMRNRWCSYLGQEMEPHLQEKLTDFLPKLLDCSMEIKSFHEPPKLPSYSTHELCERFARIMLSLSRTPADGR
Summary of the method: as §1

USP28 = biological target: T3, USP28 (UniProt Q96RU2)
T3 sequence (whole entry): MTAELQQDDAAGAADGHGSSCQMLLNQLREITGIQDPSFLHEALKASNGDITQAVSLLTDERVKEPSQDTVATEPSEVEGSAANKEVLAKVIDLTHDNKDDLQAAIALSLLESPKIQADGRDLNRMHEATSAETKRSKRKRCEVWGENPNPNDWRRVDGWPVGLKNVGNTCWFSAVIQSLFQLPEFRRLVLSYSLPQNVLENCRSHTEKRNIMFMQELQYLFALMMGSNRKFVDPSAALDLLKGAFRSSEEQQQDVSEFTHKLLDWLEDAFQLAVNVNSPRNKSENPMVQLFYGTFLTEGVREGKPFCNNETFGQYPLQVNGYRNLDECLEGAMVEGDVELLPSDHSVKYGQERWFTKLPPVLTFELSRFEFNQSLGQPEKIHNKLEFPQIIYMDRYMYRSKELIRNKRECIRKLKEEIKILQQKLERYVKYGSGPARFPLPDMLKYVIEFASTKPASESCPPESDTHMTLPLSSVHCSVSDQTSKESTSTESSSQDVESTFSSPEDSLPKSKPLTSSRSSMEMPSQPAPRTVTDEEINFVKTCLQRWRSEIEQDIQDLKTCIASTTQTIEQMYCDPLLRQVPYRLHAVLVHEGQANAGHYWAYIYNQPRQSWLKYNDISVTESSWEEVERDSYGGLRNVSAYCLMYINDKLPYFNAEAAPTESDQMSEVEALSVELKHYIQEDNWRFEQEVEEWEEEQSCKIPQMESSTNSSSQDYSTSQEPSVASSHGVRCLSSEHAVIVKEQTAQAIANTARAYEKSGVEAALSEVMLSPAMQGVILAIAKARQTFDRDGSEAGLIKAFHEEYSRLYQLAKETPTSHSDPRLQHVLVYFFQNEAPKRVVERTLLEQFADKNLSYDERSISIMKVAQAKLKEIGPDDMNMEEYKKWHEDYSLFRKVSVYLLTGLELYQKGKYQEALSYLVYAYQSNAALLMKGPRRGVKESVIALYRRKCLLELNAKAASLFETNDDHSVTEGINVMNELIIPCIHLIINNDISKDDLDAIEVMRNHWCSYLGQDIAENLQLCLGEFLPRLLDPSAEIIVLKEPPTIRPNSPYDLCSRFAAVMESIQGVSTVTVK
Summary of the method: as §1

## NS(=O)(=O)c1ccc(Cl)c(NC(=O)CCl)c1
USP16
  log2 ratio of Biotin-Ahx-Ub-VS probe labelling: 0.0198
USP19
  log2 ratio of Biotin-Ahx-Ub-VS probe labelling: -0.307
USP24
  log2 ratio of Biotin-Ahx-Ub-VS probe labelling: -0.149
USP25
  log2 ratio of Biotin-Ahx-Ub-VS probe labelling: -1.57 (active)
USP28
  log2 ratio of Biotin-Ahx-Ub-VS probe labelling: -1.42 (active)
